Data reported in PubChem BioAssay (NCATS).
Records with an inconclusive call do not appear. The source made the active and inactive calls. Unless noted, calls come from the whole dose curve; as a rule, active = well fitted curve in the direction sought with a large enough effect; inconclusive = small, poorly fitted or top-dose-only effect, or another doubt; inactive = no such curve, though single readings can be large; an effect the other way counts as inactive or inconclusive.

How the values were obtained:
[1] = biological target: Lysosomal acid glucosylceramidase (Homo sapiens) (UniProt P04062); test: Glucocerebrosidase-p2 (AID 348; in the data active = potency below about 10 µM; note: potency is the fitted concentration of half-maximal effect); conditions: purified GBA, blue fluorogenic substrate, 40 min
Summary of the method: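 Compounds titrated from 0.6 nM upwards against 0.2 nM enzyme in pH 5.9 citric acid/KH2PO4, taurocholate, tween-20; blue fluorogenic substrate 80 uM, 40 min room temperature, stopped and read Ex 365/Em 440 for AC50.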

[2] = AP1 Signaling Pathway (AID 357; active = well fitted curve in either direction with a large enough effect, not every such curve was filed as active;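 note: ME-180 reporter cells stimulated with EGF at its EC50 level; % is set by controls: 0 for no effect and ±100 for the full control effect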); conditions: ME-180 AP-1-bla reporter, EGF-induced, beta-lactamase ratio, 5 h; at 7.69 µM (top of the series) unless noted
Summary of the method: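 Read-out was the 460nm/530nm emission ratio (excitation 405nm) after CCF4 loading for 2.5 hours at room temperature. Cells carried an AP-1-driven beta-lactamase reporter, were stimulated with EC50 EGF plus compound for 5 hours, and AC50 values came from titrations.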

[3] = biological target: Cytochrome P450 1A2 (Homo sapiens) (UniProt P05177); test: p450-cyp1a2 (AID 410; calls by dose curve; note: potency is the fitted concentration of half-maximal effect); conditions: recombinant CYP1A2, luciferin-ME demethylation, luminescence; series mostly up to 57 µM
Summary of the method: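 Human CYP1A2 (20nM) demethylated Luciferin-ME at its Km (100uM) in 100mM KPO4. After 10 min compound preincubation, NADPH regeneration ran the reaction 60 min at room temperature. Luciferin was read by luminescence, normalized to 57 uM furafylline.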

[4] = Stat Signaling Pathway (AID 446; active = well fitted curve in either direction with a large enough effect, not every such curve was filed as active;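 note: ME-180 cervical cancer cells given 40 pM IL-6 alongside compound; SIE-controlled beta-lactamase reporter measured as 460/530 nm FRET emission ratio; % is set by controls: 0 for no effect and ±100 for the full control effect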); conditions: ME-180 SIE beta-lactamase reporter, IL-6 stimulated, 5 h; series mostly up to 7.69 µM
Summary of the method: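 ME-180 cells carrying a SIE-driven beta-lactamase reporter are stimulated with 40 pM IL-6 for 5 h at 37C in the presence of compound. The 460/530 nm FRET substrate ratio is read after 2.5 h at RT. Data are normalised to 300 pM IL-6 and to 125 nM JAK inhibitor controls.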

[5] = biological target: Glucocorticoid receptor (Homo sapiens) (UniProt P04150); test: GR-EFC Redistribution (AID 451; calls by dose curve; note: potency is the fitted concentration of half-maximal effect); conditions: CHO-K1 GR-EFC translocation, beta-gal luminescence, 2 h
Summary of the method: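 CHO-K1 cells expressing nuclear EA and GR-ED fragments of b-gal; compounds titrated up to 46 uM final, 2 h at 37 C. GR nuclear translocation read as complemented b-gal luminescence after 1 h RT detection.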

[6] = biological target: 3',5'-cyclic-AMP phosphodiesterase 4B (Homo sapiens) (UniProt Q07343); test: qHTS Assay for Inhibitors of PDE-IV (AID 607; active = well fitted activation curve with a large enough effect in the main read-out, with a control signal flat, not every such curve was filed as active; note: % of control where 0% means no effect); conditions: HEK293 ACTOne CNG channel cells, membrane potential fluorescence; series mostly up to 22.9 µM
Summary of the method: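 HEK293 ACTOne cells with CNG channel (1000/well), endogenous PDE4; membrane potential dye, compounds up to 22.9 uM final. Fluorescence Ex 535/Em 590; RO 20-1724 (100 uM final) as reference.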

[7] = biological target: Rap guanine nucleotide exchange factor 3 (Homo sapiens) (UniProt O95398); test: Confirmatory qHTS for antagonist of cAMP-regulated guanine nucleotide exchange factor 3 (EPAC1) (AID 1645880); conditions: EPAC1 Rap1B-BODIPY-GDP exchange, fluorescence; activity, negative = inhibition: at 115 µM (top of the series); note: nearly all actives have a fitted effect of over 55% in size; note: potency is the fitted concentration of half-maximal effect;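 for activity, negative = inhibition: plate controls were DMSO only for no effect and full effect of the ATA control for full effect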
Summary of the method: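 Nucleotide exchange uses 100 nM EPAC1, 250 nM RAP1B-BODIPY-GDP and 50 uM GDP, with compounds in a concentration-titration series. After 5 min at room temperature, fluorescence (480 nm ex/540 nm em) is read every 5 min for 30 min. Data are normalized to control ATA and DMSO.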

[8] = biological target: Rap guanine nucleotide exchange factor 3 (Homo sapiens) (UniProt O95398); test: Confirmatory qHTS for agonist of cAMP-regulated guanine nucleotide exchange factor 3 (EPAC1) (AID 1645881); conditions: EPAC1 Rap1B BODIPY-GDP exchange fluorescence; series mostly up to 154 µM; note: nearly all actives have a fitted effect of over 75% in size; note: potency is the fitted concentration of half-maximal effect;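 for activation: EPAC1 catalysed release of BODIPY-GDP from Rap1B seen as fluorescence loss; 100% = effect of cAMP agonist control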
[9] = biological target: Rap guanine nucleotide exchange factor 4 (Homo sapiens) (UniProt Q8WZA2); test: Confirmatory qHTS for agonist of cAMP-regulated guanine nucleotide exchange factor 4 (EPAC2) (AID 1645884); conditions: EPAC2 GEF activity, Rap1B-BODIPY-GDP fluorescence; series mostly up to 154 µM;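 note: nucleotide exchange releases bodipy-GDP from Rap1 and this lowers its fluorescence; nearly all actives have a fitted effect of over 65% in size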; note: potency is the fitted concentration of half-maximal effect; for activation: % is set by controls: 0 for no effect and ±100 for the full control effect
[10] = biological target: Rap guanine nucleotide exchange factor 4 (Homo sapiens) (UniProt Q8WZA2); test: Confirmatory qHTS for antagonist of cAMP-regulated guanine nucleotide exchange factor 4 (EPAC2) (AID 1645885); conditions: EPAC2 Rap1B-BODIPY-GDP exchange fluorescence, biochemical; series mostly up to 12.7 µM; note: nearly all actives have a fitted effect of over 25% in size; note: potency is the fitted concentration of half-maximal effect
[11] = biological target: Tumor susceptibility gene 101 protein (Homo sapiens) (UniProt Q99816); test: qHTS Assay for Iinhibitors of HIV-1 Budding by Blocking the Interaction of PTAP/TSG101: Hit Validation (AID 651600); conditions: PTAP peptide/TSG101 UEV interaction, biochemical assay; series mostly up to 57.5 µM; note: nearly all actives have a fitted effect of over 70% in size; note: potency is the fitted concentration of half-maximal effect
Summary of the method: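 FITC-PTAP peptide (50 nM final) binding to Tsg101 binding domain (10 uM final) was measured by polarization after 20 min at r.t. with compounds, in 10 mM HEPES pH 7.5 buffer with 0.15 M NaCl and 0.01% Tween 20.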

[12] = biological target: Rap guanine nucleotide exchange factor 3 (Homo sapiens) (UniProt O95398); test: Counterscreen qHTS for agonist of cAMP-regulated guanine nucleotide exchange factor 3 (EPAC1) (AID 1645889); conditions: EPAC1 Rap1B-BODIPY-GDP exchange, fluorescence; series mostly up to 154 µM; note: nearly all actives have a fitted effect of over 40% in size; note: potency is the fitted concentration of half-maximal effect; for activation: % of control where 0% means no effect
Summary of the method: (§1)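 Rap1B–BODIPY-GDP (250 nM) with 50 uM GDP; compounds pin-transferred to 9.74 nM–152 uM final (activator) or from 7.32 nM upwards (inhibitor). Fluorescence Ex/Em 480/540 nm read at 5 and 30 min, then after adding cAMP or buffer, at room temperature.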

[13] = biological target: DNA dC->dU-editing enzyme APOBEC-3G (Homo sapiens) (UniProt Q9HC16); test: qHTS for inhibitors of Vif-A3G interactions: Validation (AID 588379); conditions: Vif-A3G protein interaction assay; series mostly up to 46.1 µM; note: 0% is about no effect
Summary of the method: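 HeLa cells stably expressing Vif and A3G-eYFP, 700 cells/well, incubated overnight at 37 deg C, then exposed to compound overnight at 37 deg C. Inhibition of Vif-mediated degradation read as increased yellow fluorescence (Ex 488/Em 500-530) by laser-scanning cytometry.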

[14] = biological target: Rap guanine nucleotide exchange factor 3 (Homo sapiens) (UniProt O95398); test: Counterscreen qHTS for antagonist of cAMP-regulated guanine nucleotide exchange factor 3 (EPAC1) (AID 1645888); conditions: Rap1B-BODIPY-GDP nucleotide exchange, fluorescence; series mostly up to 154 µM;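 note: fluorescence loss as bound BODIPY-GDP is released from Rap1B; % of control where 0% means no effect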
Summary of the method: as §1

[15] = NFAT Signaling Pathway (AID 444; active = well fitted curve in either direction with a large enough effect, not every such curve was filed as active;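 note: carbachol stimulus at about its EC50 of 1 µM final; % is set by controls: 0 for no effect and ±100 for the full control effect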); conditions: Jurkat NFAT-bla M1, carbachol, beta-lactamase ratio, 5 h; at 7.69 µM (top of the series) unless noted
Summary of the method: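 Jurkat cells with NFAT-driven β-lactamase reporter and co-expressed M1 receptor, stimulated with carbachol (final 1 uM, ~EC50), compound titration, 5 h at 37 °C. CCF4 loaded 1 h at RT; 460/530 nm ratio gave %activity and AC50.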

[16] = biological target: Glucocorticoid receptor (Homo sapiens) (UniProt P04150); test: GR-GFP Redistribution (AID 450;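 active = compounds whose dose series gives a full or clear partial fitted curve of increased nuclear translocation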; note: potency is the fitted concentration of half-maximal effect); conditions: U2OS GR-GFP nuclear translocation, laser cytometry, 2 h
[17] = biological target: Cytochrome P450 2C9 (Homo sapiens) (UniProt P11712); test: qHTS Assay for Inhibitors and Substrates of Cytochrome P450 2C9 (AID 883); conditions: recombinant CYP2C9, luciferin-H luminescence, 60 min; series mostly up to 57.1 µM; note: potency is the fitted concentration of half-maximal effect; nearly all actives have a fitted effect of over 60% in size
Summary of the method: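 Human CYP2C9 (10nM) with Luciferin-H at 100uM (its KM) in 25mM KPO4; compound preincubated 10 min at 37C, then NADPH regeneration for 60 min at 37C. Luciferin read by luminescence after detection reagent; normalized to 57uM sulphaphenazole as full inhibition.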

[18] = biological target: Cytochrome P450 3A4 (Homo sapiens) (UniProt P08684); test: qHTS Assay for Activators of Cytochrome P450 3A4 (AID 885); conditions: recombinant CYP3A4, Luciferin-PPXE luminescence, 60 min; series mostly up to 57.1 µM; note: nearly all actives have a fitted effect of over 65% in size
Summary of the method: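 Human CYP3A4 (20 nM) with Luciferin-PPXE at 25 uM (its KM) in 200 mM KPO4; 10 min compound preincubation, then NADPH regeneration and 60 min reaction at RT. Luciferin read by luminescence; normalized to 57 uM ketoconazole full inhibition.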

[19] = biological target: Cytochrome P450 2D6 (Homo sapiens) (UniProt P10635); test: qHTS Assay for Inhibitors and Substrates of Cytochrome P450 2D6 (AID 891); conditions: recombinant CYP2D6, luciferin-ME EGE luminescence; series mostly up to 57.1 µM; note: potency is the fitted concentration of half-maximal effect; nearly all actives have a fitted effect of over 60% in size
Summary of the method: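 Human CYP2D6 (5 nM) with 30 uM Luciferin-ME EGE (at Km) in 100 mM KPO4, compound preincubated 10 min, then NADPH regeneration system for 60 min at room temperature. Luciferin read by luminescence; normalized to 1.43 uM quinidine.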

[20] = biological target: Cytochrome P450 2C19 (Homo sapiens) (UniProt P33261); test: qHTS Assay for Inhibitors and Substrates of Cytochrome P450 2C19 (AID 899); conditions: recombinant CYP2C19, luciferin-H EGE luminescence; series mostly up to 57.1 µM; note: potency is the fitted concentration of half-maximal effect; nearly all actives have a fitted effect of over 60% in size
Summary of the method: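 5 nM human CYP2C19 with 10uM Luciferin-H EGE (at KM) in 50mM KPO4, compound preincubated 10 min at 37C, then NADPH regeneration for 60 min at 37C. Luciferin read by luminescence after detection reagent; normalized to 57uM ketoconazole as full inhibition.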

[21] = biological target: Dual specificity protein kinase CLK4 (Homo sapiens) (UniProt Q9HAZ1); test: qHTS Assay for Inhibitors of CDC-like Kinase 4 (Kinase-Glo Assay) (AID 1770); conditions: recombinant Clk4, Kinase-Glo ATP depletion luminescence; series mostly up to 66.7 µM; note: potency is the fitted concentration of half-maximal effect; nearly all actives have a fitted effect of over 65% in size
Summary of the method: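 Luminescent ATP-depletion read-out (Kinase-Glo) after 4.5 h room-temperature reaction of Clk4 (25 nM final) with RS peptide (100 uM) and ATP (1 uM), pH 7.5 Tris buffer with MgCl2 and DTT.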

[22] = biological target: Dual specificity protein kinase CLK4 (Homo sapiens) (UniProt Q9HAZ1); test: qHTS Assay for Inhibitors of CDC-like Kinase 4 (ADP-FP Assay) (AID 1795); conditions: Transcreener ADP fluorescence polarization; series mostly up to 50 µM;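 note: recombinant human CLK4 phosphorylating RS repeat peptide at 1 µM ATP; % is set by controls: 0 for no effect and ±100 for the full control effect; nearly all actives have a fitted effect of over 60% in size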
Summary of the method: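 Kinase activity was measured as ADP production using Transcreener orange tracer (4 nM) and ADP antibody (1 ug/mL) fluorescence polarization, with ADP calculated from a calibration curve. The 1 h reaction contained 6.25 nM Clk4, 1 uM ATP and 100 uM RS peptide at pH 7.5 with Mg2+.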

[23] = biological target: Ubiquitin carboxyl-terminal hydrolase 1 (Homo sapiens) (UniProt O94782); test: Inhibitors of USP1/UAF1: Pilot qHTS (AID 504865); conditions: purified USP1/UAF1, Ub-rhodamine cleavage fluorescence; series mostly up to 54.9 µM;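 note: rhodamine fluorescence freed from ubiquitin-rhodamine substrate followed over time; top concentration of the series differs between compounds; % is set by controls: 0 for no effect and ±100 for the full control effect; nearly all actives have a fitted effect of over 35% in size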
Summary of the method: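 Deubiquitinase activity followed as kinetic rhodamine fluorescence release from 150 nM Ub-Rho. 1 nM USP1/UAF1 with compound, after 15 min room-temperature preincubation, in HEPES pH 7.8 buffer containing TCEP, EDTA, BSA and Tween-20.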

Sequence of Rap guanine nucleotide exchange factor 4 (Homo sapiens) (Q8WZA2 whole entry, looked up): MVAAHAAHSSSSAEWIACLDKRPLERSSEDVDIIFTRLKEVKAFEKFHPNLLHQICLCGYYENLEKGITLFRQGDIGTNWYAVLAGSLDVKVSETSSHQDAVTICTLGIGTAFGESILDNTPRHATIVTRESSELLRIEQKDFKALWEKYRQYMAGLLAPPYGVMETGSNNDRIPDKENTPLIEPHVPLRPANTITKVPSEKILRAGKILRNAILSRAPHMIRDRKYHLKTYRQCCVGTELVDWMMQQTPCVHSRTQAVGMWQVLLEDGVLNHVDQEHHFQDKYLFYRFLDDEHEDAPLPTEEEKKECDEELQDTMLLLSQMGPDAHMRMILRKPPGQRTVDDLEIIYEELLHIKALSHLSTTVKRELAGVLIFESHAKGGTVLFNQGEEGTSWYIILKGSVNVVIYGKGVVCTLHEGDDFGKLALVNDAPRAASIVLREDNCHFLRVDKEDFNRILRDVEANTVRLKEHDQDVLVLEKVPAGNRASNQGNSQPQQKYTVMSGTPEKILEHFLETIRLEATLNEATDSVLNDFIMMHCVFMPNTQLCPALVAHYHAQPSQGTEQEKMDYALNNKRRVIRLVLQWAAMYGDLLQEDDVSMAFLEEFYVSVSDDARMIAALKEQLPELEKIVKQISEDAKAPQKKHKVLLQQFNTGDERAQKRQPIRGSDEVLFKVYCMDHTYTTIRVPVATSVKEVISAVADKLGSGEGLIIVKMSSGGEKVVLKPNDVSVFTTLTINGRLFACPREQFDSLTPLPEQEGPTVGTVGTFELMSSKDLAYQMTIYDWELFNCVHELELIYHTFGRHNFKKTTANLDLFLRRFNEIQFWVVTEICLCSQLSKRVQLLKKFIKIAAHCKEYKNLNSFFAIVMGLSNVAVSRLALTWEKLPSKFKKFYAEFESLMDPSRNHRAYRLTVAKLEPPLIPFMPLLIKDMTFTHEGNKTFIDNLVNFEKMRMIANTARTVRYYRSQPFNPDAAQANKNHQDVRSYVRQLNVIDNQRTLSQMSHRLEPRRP
Sequence of Glucocorticoid receptor (Homo sapiens) (P04150 whole entry, looked up, the tested form may be a part): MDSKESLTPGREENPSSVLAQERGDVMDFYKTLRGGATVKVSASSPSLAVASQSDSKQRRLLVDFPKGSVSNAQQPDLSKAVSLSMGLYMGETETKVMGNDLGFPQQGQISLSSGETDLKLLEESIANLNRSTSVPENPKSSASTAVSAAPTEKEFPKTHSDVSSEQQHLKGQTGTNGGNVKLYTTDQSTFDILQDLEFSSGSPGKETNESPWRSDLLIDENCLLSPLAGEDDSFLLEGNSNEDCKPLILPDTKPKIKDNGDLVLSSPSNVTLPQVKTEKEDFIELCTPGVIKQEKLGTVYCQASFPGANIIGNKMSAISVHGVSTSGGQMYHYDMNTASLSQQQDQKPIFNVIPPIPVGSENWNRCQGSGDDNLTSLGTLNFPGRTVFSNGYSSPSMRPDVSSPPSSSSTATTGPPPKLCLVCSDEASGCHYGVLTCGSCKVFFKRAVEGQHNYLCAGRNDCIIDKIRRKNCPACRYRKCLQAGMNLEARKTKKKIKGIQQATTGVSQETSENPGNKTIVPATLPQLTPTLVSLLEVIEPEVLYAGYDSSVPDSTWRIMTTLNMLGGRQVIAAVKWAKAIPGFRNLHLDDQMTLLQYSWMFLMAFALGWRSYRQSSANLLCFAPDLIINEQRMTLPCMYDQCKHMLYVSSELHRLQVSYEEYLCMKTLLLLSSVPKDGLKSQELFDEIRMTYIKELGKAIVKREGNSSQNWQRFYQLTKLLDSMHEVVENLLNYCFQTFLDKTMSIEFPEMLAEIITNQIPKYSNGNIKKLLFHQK
Sequence of Rap guanine nucleotide exchange factor 3 (Homo sapiens) (O95398 whole entry, looked up): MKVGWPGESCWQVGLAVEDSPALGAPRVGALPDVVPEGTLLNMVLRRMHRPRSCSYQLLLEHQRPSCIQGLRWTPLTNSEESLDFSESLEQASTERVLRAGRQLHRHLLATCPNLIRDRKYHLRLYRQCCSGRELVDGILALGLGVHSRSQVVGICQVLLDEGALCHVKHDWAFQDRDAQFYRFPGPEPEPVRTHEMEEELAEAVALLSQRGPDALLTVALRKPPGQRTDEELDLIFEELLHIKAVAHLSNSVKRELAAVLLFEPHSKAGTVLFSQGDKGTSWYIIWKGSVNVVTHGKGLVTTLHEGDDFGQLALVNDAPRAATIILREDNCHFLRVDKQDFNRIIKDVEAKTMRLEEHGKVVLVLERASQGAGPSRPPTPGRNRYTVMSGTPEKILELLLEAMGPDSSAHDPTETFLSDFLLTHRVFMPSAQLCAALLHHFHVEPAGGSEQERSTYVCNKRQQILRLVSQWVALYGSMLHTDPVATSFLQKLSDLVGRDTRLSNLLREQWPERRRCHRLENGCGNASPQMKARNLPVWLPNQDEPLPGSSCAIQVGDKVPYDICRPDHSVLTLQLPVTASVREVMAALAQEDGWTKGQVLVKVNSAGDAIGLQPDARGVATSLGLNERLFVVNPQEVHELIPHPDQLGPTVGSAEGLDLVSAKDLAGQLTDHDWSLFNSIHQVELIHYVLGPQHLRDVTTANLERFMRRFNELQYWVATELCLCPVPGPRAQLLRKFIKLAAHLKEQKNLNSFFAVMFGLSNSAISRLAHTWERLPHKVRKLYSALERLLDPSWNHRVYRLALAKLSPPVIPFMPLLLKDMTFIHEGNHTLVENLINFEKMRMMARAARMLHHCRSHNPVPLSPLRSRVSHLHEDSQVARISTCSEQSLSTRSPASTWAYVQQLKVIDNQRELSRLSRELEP
Sequence of 3',5'-cyclic-AMP phosphodiesterase 4B (Homo sapiens) (Q07343 whole entry, looked up): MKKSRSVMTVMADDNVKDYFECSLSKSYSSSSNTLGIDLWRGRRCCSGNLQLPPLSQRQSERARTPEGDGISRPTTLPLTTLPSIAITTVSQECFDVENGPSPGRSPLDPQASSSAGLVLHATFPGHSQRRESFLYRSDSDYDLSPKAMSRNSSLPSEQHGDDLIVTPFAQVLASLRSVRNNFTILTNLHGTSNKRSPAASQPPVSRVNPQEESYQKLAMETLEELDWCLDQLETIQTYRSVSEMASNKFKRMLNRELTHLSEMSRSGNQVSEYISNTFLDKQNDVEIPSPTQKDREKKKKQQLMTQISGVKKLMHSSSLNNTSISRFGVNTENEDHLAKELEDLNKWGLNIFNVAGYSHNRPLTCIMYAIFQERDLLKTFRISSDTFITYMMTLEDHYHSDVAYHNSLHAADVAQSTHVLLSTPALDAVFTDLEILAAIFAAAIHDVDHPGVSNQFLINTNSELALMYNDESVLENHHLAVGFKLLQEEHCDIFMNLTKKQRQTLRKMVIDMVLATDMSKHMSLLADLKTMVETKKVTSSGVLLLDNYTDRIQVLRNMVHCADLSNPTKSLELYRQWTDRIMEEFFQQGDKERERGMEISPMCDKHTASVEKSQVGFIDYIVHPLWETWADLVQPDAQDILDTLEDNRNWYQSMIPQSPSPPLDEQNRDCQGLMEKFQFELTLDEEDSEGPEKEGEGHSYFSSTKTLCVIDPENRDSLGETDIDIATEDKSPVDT
Sequence of Dual specificity protein kinase CLK4 (Homo sapiens) (Q9HAZ1 whole entry, looked up): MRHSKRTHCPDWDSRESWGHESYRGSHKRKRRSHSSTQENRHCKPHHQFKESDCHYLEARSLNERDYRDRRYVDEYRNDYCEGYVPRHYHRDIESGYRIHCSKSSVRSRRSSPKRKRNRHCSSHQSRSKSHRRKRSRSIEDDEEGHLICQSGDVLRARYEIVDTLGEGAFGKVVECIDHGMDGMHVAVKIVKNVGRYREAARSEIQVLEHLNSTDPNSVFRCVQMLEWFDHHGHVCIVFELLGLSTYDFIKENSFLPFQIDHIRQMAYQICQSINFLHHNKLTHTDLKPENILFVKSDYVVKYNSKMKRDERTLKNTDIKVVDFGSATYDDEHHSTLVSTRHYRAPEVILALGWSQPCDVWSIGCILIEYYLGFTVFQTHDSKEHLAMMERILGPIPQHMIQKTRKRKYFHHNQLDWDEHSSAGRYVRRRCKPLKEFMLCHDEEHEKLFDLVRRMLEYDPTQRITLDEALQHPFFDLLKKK
Sequence of Tumor susceptibility gene 101 protein (Homo sapiens) (Q99816 whole entry, looked up, the tested form may be a part): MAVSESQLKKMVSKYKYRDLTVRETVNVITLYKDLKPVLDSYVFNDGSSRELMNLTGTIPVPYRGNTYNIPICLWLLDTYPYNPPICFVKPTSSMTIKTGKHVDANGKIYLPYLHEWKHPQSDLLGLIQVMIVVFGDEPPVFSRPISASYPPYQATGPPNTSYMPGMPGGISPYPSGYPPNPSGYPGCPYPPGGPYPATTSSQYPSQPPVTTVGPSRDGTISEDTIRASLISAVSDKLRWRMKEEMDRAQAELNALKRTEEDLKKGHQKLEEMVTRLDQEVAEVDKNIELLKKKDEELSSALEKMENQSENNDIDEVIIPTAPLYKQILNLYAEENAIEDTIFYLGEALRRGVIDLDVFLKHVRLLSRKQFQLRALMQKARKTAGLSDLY
Sequence of Cytochrome P450 1A2 (Homo sapiens) (P05177 whole entry, looked up): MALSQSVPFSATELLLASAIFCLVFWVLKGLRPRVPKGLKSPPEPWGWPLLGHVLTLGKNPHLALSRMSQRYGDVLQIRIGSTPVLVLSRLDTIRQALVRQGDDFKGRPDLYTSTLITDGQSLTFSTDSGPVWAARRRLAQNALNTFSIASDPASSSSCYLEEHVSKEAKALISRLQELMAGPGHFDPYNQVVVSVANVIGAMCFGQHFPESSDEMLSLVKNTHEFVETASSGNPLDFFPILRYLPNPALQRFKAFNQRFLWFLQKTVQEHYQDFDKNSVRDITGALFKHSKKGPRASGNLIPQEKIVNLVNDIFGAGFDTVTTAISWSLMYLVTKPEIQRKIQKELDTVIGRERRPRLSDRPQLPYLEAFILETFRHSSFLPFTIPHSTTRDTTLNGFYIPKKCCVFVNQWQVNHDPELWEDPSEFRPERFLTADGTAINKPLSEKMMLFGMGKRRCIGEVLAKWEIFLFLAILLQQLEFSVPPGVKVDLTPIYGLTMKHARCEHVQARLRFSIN

O=C(c1ccco1)N1CCC2(CC1)CN(c1cccc(-c3ccccc3)c1)C2
active: Potency [3] 7.94 µM
inactive: Potency [1] > 11.4 µM | activity change, negative = inhibition [2] -23.1% | outcome [4] | Potency [5] > 46 µM | Potency [6] | Potency [7] | Potency [8] | Potency [9] | Potency [10]

Cc1nc(Nc2ccc(S(=O)(=O)N3CCCCC3C)cc2)c2nnn(Cc3ccccc3)c2n1 (stereo unspecified)
inactive: Potency [11] | Potency [7] | Potency [8] | Potency [9] | Potency [10] | Potency [12]

C=C1CCC(O)C/C1=C\C=C1/CCCC2(C)C1CCC2C(C)CCCC(C)C (stereo unspecified)
inactive: outcome [13] | Potency [8] | Potency [9]
active: Potency [7] 55.9 µM | Potency [10] 39.3 µM

COc1ccccc1Nc1nc2ccc(C)cc2cc1C#N
inactive: Potency [7] | Potency [8] | Potency [9] | Potency [14]

COc1ccc2[nH]cc(CCNc3ncnc4ccc(-c5ccccc5OC)cc34)c2c1
active: Potency [3] 7.94 µM | Potency [17] 0.251 µM | Potency [19] 3.98 µM | Potency [20] 2 µM | Potency [21] 25.1 µM
inactive: Potency [1] > 11.4 µM | activity change, negative = inhibition [2] -28.6% | activity change, negative = inhibition [15] 20.2% | outcome [4] | Potency [16] > 46 µM | Potency [5] > 46 µM | Potency [6] | outcome [18] | Potency [22] | Potency [23] | Potency [7] | Potency [8] | Potency [9] | Potency [10]

Oc1ccc2ccc3cccc[n+]3c2c1
active: Potency [11] 4.11 µM | Potency [8] 112 µM | Potency [9] 100 µM | Potency [12] 39.8 µM
inactive: Potency [7] | Potency [10]

O=C(O)c1ccc(/C=N/Nc2cccc(C(F)(F)F)c2)cc1
inactive: Potency [7] | Potency [8] | Potency [9] | Potency [14]

CN(Cc1ccnc2ccccc12)C(=O)C1CCC(=O)N(Cc2ccccc2F)C1 (stereo unspecified)
inactive: Potency [7] | Potency [8] | Potency [9] | Potency [14]

COC(=O)c1nc2nc(C)cc(=O)n2[nH]1
inactive: Potency [7] | Potency [8] | Potency [9] | Potency [14]

Nc1ccc(Oc2ncccn2)cc1
inactive: Potency [7] | Potency [8] | Potency [9] | Potency [14]
